Measured values reported in PubChem BioAssay (NCATS).
A number with no mark means an inactive call. Calls of active or inactive are those of the source. Calls come from the whole dose curve; as a rule, active = well fitted curve in the direction sought with a large enough effect; inconclusive = small, poorly fitted or top-dose-only effect, or another doubt; inactive = no such curve, though single readings can be large or run the other way.

biological target: Alpha-galactosidase (Coffea arabica) (UniProt Q42656); assay: Counterscreen for Glucocerebrosidase Inhibitors: qHTS Assay for Coffee Bean alpha-Galactosidase at pH 4.5 (AID 957); conditions: purified coffee bean alpha-galactosidase, fluorogenic substrate; series mostly up to 76.9 µM; activity change, negative = inhibition: at the top concentration;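 note: plate controls were enzyme alone for no effect and no enzyme for full effect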
Sequence (Q42656 whole entry, looked up): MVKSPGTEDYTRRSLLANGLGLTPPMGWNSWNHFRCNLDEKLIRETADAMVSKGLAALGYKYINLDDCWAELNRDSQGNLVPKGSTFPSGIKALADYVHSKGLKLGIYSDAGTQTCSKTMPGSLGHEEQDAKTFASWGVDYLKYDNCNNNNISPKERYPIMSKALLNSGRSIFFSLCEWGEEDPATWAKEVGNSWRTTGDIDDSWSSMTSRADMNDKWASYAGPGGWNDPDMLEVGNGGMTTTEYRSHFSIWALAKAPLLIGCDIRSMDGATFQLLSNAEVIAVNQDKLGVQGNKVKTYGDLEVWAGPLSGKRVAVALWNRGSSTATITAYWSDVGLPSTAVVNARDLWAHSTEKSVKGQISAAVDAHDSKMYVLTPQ
From the text: NIH Chemical Genomics Center [NCGC]
NIH Molecular Libraries Screening Centers Network [MLSCN]
PI Name: Zheng, Wei [NIH]
Alpha-galactosidase is a homodimeric glycoprotein that hydrolyzes the terminal alpha-galactosyl moieties from glycolipids and glycoproteins. Deficiency of this enzyme results in Fabry Disease with progressive accumulation of globotriaosylceramide and other glycosphingolipids in vascular endothelial cells that causes renal failure, myocardial infarction and stroke, and premature death in patients. It has reported that the improper folding and trafficking of alpha-galactosidase resulted from the genetic mutations may account for a significant numbers of Fabry patients. […] We optimized this coffee bean alpha-galactosidase assay in 1536-well plate format as a counter-screen assay for identifying the selective small molecule inhibitors of other lysosomal enzymes.
NCGC Assay Protocol Summary:
This is a fluorogenic enzyme assay with 4-Methylumbelliferyl alpha-D-galactopyranoside as the substrate and green coffee bean […] (from Sigma-Aldrich) as the enzyme preparation. Upon the hydrolysis of this fluorogenic substrate, the resulting product, […]. 4-Methyllumbelliferone, can be excited at 365 nm and emits at 440 nm which can be detected by a standard fluorescence plate reader. Data were normalized to the controls for basal activity (without enzyme) and 100% activity (with enzyme). In the AC50 values were determined from concentration-response data modeled with the standard Hill equation.
Assay buffer: 50 mM citric acid, 0.005% Tween-20, pH 4.5. (pH 5.9 is an optimal condition for this enzyme assay. This assay in pH 4.5 is used for comparison the inhibitor activities with the human alpha-galactosidase assay)
1536-well assay protocol for the coffee bean alpha-galactosidase:
(1) Add 2 ul/well of enzyme (2 nM final)
(2) Add 23 nL compounds in DMSO solution. The final titration was 0.7 nM to 77 uM.
(3) Add 1 ul of substrate (80 uM final)
(4) Incubate at room temperature for 20 min.
(5) Add 2 ul stop solution (1M NaOH and 1M Glycine mixture, pH 10)
(6) Detect the assay plate in a ViewLux plate reader (PerkinElmer) with Ex=365 nm and Em=440nm.
Keywords: Alpha-galactosidase, Fabry Disease, pharmacological chaperone, chaperone therapy, high throughput screening, alpha-galactosidase inhibitor, MLSMR, MLSCN, NIH Roadmap, qHTS and NCGC

Structure (SMILES) | activity change, negative = inhibition | outcome
OCCN1CCN(CCCN2c3ccccc3Sc3ccc(C(F)(F)F)cc32)CC1 | -5.43% | 
CN1CCC(=C2c3ccccc3C=Cc3ccccc32)CC1 | -5.63% | 
CCN(CC)CCNC(=O)c1cc(Cl)c(N)cc1OC | -2.61% | 
CC(C)NCC(O)COc1cccc2[nH]ccc12 (stereo not given) | -1.1% | 
Cc1ccccc1N1C(=O)c2cc(S(N)(=O)=O)c(Cl)cc2NC1C (stereo not given) | 1.98% | 
Cc1ncc(CNC(=O)N(CCCl)N=O)c(N)n1 | -0.428% | 
Cn1cnc([N+](=O)[O-])c1Sc1ncnc2nc[nH]c12 | -1.13% | 
c1ccc(C2CC2)c(OCC2=NCCN2)c1 | -1.29% | 
CC(C)C(=O)Nc1ccc([N+](=O)[O-])c(C(F)(F)F)c1 | -2% | 
CC(C)OC(=O)C(C)(C)Oc1ccc(C(=O)c2ccc(Cl)cc2)cc1 | -5.71% | 
CN(C)CCCN1c2ccccc2Sc2ccc(Cl)cc21 | -6.46% | 
C[C@](N)(Cc1ccc(O)c(O)c1)C(=O)O | -3.19% | 
Cn1ccc2cc3c(cc21)CCN3C(=O)Nc1cccnc1 | -2.03% | 
CCCN(CCC)CCc1cccc2c1CC(=O)N2 | -2.89% | 
CC1(C)NC(=O)N(c2ccc([N+](=O)[O-])c(C(F)(F)F)c2)C1=O | -4.57% | 
NN=C(N)N |  | inactive
NC[C@H](O)c1ccc(O)c(O)c1 |  | inactive
O=C1c2c(O)ccc(O)c2C(=O)c2c(NCCNCCO)ccc(NCCNCCO)c21 | 0.232% | 
Cc1cn[nH]c1 | 1.91% | 
CN(Cc1cnc2nc(N)nc(N)c2n1)c1ccc(C(=O)N[C@@H](CCC(=O)O)C(=O)O)cc1 | 0.997% | 

Structure (SMILES) | activity change, negative = inhibition | outcome
CN(C)CCC[C@@]1(c2ccc(F)cc2)OCc2cc(C#N)ccc21 | 0.234% | 
CN1CCN(C2=Nc3cc(Cl)ccc3Nc3ccccc32)CC1 | -1.37% | 
NC(=O)NO | 3.22% | 
O=C1CCc2cc(OCCCCc3nnnn3C3CCCCC3)ccc2N1 | 3.29% | 
N[C@@H]1C[C@H]1c1ccccc1 | 0.0931% | 
COc1cc2c(c(OC)c1OC)-c1ccc(OC)c(=O)cc1[C@@H](NC(C)=O)CC2 | -3.14% | 
CN(C)C(=O)C(CCN1CCC(O)(c2ccc(Cl)cc2)CC1)(c1ccccc1)c1ccccc1 | -5.5% | 
CN1CCN(C2=Nc3ccccc3Oc3ccc(Cl)cc32)CC1 | 0.313% | 
CCn1cc(C(=O)O)c(=O)c2ccc(C)nc21 | 1.48% | 
Cc1ccc(S(=O)(=O)N[C@@H](CCCCN)C(=O)CCl)cc1 | 0.587% | 
COC(=O)Nc1nc2ccc(C(=O)c3cccs3)cc2[nH]1 | -3.94% | 
Clc1ccc2c(c1)C(N1CCNCC1)=Nc1ccccc1O2 | -0.545% | 
CN1CCC[C@@H]1CCO[C@](C)(c1ccccc1)c1ccc(Cl)cc1 | -5.35% | 
COc1ccccc1N1CCNCC1 | -1.54% | 
O=NN(CCCl)C(=O)NCCCl | 1.71% | 
O=C(c1ccc(OCCN2CCCCC2)cc1)c1c(-c2ccc(O)cc2)sc2cc(O)ccc12 | -5.79% | 
Cc1oncc1C(=O)Nc1ccc(C(F)(F)F)cc1 | 3.58% | 
CCCC(C)(COC(N)=O)COC(=O)NC(C)C (stereo not given) | 1.56% | 
CN(C)c1nc(N(C)C)nc(N(C)C)n1 | -0.867% | 
Cc1ccc(S(=O)(=O)NC(=O)NN2CCCCCC2)cc1 | -1.24% | 
